Test [1] is described as follows: small molecules captured by biotinylated probe aFSTL3 – biochemical, small-molecule microarray, fluorescence 635/667, stem cell growth factor project, primary screen (AID 1064).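 Note: measures binding of the biotinylated anti-FSTL3 antibody to printed compounds.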 The conditions noted are these: higher = more signal.
A short description of test [2]: binders from COS7 lysate, DM2A8 probe, primary screen, torsin A project, cell lysate, small-molecule microarray, fluorescence 635/667 (AID 1065). The conditions noted are these: higher = more signal, COS7 lysate expressing mutant human TOR1A.
Test [3] in a line: small molecules captured by biotinylated probe aFGF2 – biochemical, small-molecule microarray, fluorescence 635/667, stem cell growth factor project, primary screen (AID 1067).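 Note: measures binding of biotinylated aFGF2 protein to printed compounds on slides; z-score merges feature fluorescence and signal-to-noise across triplicate slides.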 The conditions noted are these: higher = more signal.
Test [4] can be described thus: small molecules captured by biotinylated probe aFGF10 – biochemical, small-molecule microarray, fluorescence 635/667, stem cell growth factor project, primary screen (AID 1071).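 Note: score merges 667 nm spot intensity and signal to noise from triplicate slides.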 The conditions noted are these: higher = more signal.
Test [5] concerns the target Neurogenic locus notch homolog protein 2 (Homo sapiens) (UniProt Q04721). The test is described as follows: small molecules binding Notch2 protein – biochemical, small-molecule microarray, 635 nm fluorescence, stem cell growth factors, primary screen (AID 1073). The conditions noted are these: higher = more signal.
Test [6] has as its target Pro-neuregulin-1, membrane-bound isoform (Homo sapiens) (UniProt Q02297). The test is described as follows: small molecules binding neuregulin-1 protein – biochemical, small-molecule microarray, fluorescence 635/667, psychiatric disease protein project, primary screen (AID 1075).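 Note: score combines 667 nm spot fluorescence with signal to noise.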 The conditions noted are these: NRG1 binding, 635 nm fluorescence, higher = more signal.
Test [7] relates to Neuregulin-1 EGF-like domain. The test is described as follows: small molecules binding NRG1 EGF domain – biochemical, small-molecule microarray, 635 nm fluorescence, primary screen (AID 1081).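 Note: binding of the protein to compounds printed on small-molecule microarray slides.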 The conditions noted are these: higher = more signal.
A short description of test [8]: FRG1 expression reporter modulators in myotubes – cell-based, C2C12 myotubes, firefly/Renilla luciferase, luminescence, FRG1 inhibition for FSHD, primary screen (AID 1084). The conditions noted are these: FRG1 promoter luciferase, higher = more signal, called active from +8 up or from −8 down.
A short description of test [9]: small molecules captured by biotinylated probe aFST – biochemical, small-molecule microarray, fluorescence 635/667, stem cell growth factor project, primary screen (AID 1086).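 Note: score merges 667 nm fluorescence with signal-to-noise of each printed compound spot.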 Conditions: higher = more signal.
A short description of test [10]: binders of probe aHhip on microarray, primary screen, stem cell growth factor project, biochemical, small-molecule microarray, fluorescence 635/667 (AID 1087).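 Note: score merges spot fluorescence at 667nm with spot signal to noise ratio.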 The conditions noted are these: higher = more signal.
Test [11] deals with PRMT1 (protein arginine N-methyltransferase 1). The test is described as follows: small molecules binding arginine methyltransferase PRMT1 – biochemical, small-molecule microarray, 635 nm fluorescence, primary screen (AID 1088).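 Note: binding of Prmt1 protein to compounds spotted on small-molecule microarray slides.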 Conditions: higher = more signal.
Test [12] in a line: growth effects on S. cerevisiae YJM789 – YJM789 clinical isolate, OD600, 24 h, basal, primary screen (AID 1089).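 Note: growth of clinical yeast isolate S. cerevisiae YJM 789 seeded 1000 cells per well; test concentration not given here.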 The conditions noted are these: higher = more signal, called active from +8 up or from −8 down.
Test [13] is described as follows: S. pombe growth modifiers, basal conditions – strain 972, OD600, 24 h, no modulator, primary screen (AID 1090).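 Note: basal condition with compound alone and no growth modifier present; test concentration not given here.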 The conditions noted are these: S. pombe 972 growth, higher = more signal, called active from +8 up or from −8 down.
The nature of test [14]: budding yeast growth modifiers under rapamycin – strain BY4716, OD600, 96 h, primary screen (AID 1091). Note: test concentration not given here. The conditions noted are these: S. cerevisiae BY4716 + rapamycin, higher = more signal, called active from +8 up or from −8 down.
Test [15] has as its target Torsin-1A-interacting protein 2 (Homo sapiens) (UniProt Q8NFQ8). The test is described as follows: small molecules binding lysate-expressed LULL1 – cell lysate, human LULL1 lysate, 635/667 nm fluorescence, primary screen (AID 1092).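 Note: probe is lysate of COS7 cells overexpressing human LULL1; score merges per-feature 667 nm fluorescence with signal-to-noise.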 Conditions: small-molecule microarray, hLULL1 lysate binding, 635 nm fluorescence; higher = more signal.
Test [16] in a line: optical density change of DRC41 E. coli – strain DRC41, OD650, 24 h, E. coli filamentation project, primary screen (AID 1093).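 Note: MC1000 strain lacking acrAB efflux and sulA so SOS filamentation is blocked; test concentration not given here.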 The conditions noted are these: E. coli DRC41 growth, higher = more signal, called active from +8 up or from −8 down.
Test [17] can be described thus: probe aLefty2 binding to arrayed compounds – biochemical, biotinylated probe, 635/667 nm fluorescence, primary screen (AID 1094).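 Note: score merges spot fluorescence near 667 nm with spot signal-to-noise ratio.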 The conditions noted are these: small-molecule microarray, higher = more signal.
Test [18] relates to Noggin (protein binding on small-molecule microarray). The test is described as follows: small molecules binding Noggin protein – biochemical, 635/667 nm fluorescence, primary screen (AID 1095).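 Note: score merges 667 nm feature fluorescence with signal to noise over triplicate slides.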 Conditions: 635 nm fluorescence, higher = more signal.
Test [19] concerns the target Neurogenic locus notch homolog protein 3 (Homo sapiens) (UniProt Q9UM47). The test is described as follows: small molecules binding NOTCH3 protein – biochemical, 635/667 nm fluorescence, primary screen (AID 1096). Conditions: small-molecule microarray, 635 nm fluorescence, higher = more signal.
A short description of test [20]: probe aEGFR binding to arrayed compounds – biochemical, biotinylated probe, 635/667 nm fluorescence, primary screen (AID 1097).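 Note: probe is a biotinylated anti-EGFR antibody binding compounds printed on slides; score combines fluorescence near 667 nm and signal to noise of each spot.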 The conditions noted are these: small-molecule microarray, higher = more signal.

Calls of active or inactive are those of the source.

Sequence of Torsin-1A-interacting protein 2 (Homo sapiens) (Q8NFQ8 whole entry, looked up): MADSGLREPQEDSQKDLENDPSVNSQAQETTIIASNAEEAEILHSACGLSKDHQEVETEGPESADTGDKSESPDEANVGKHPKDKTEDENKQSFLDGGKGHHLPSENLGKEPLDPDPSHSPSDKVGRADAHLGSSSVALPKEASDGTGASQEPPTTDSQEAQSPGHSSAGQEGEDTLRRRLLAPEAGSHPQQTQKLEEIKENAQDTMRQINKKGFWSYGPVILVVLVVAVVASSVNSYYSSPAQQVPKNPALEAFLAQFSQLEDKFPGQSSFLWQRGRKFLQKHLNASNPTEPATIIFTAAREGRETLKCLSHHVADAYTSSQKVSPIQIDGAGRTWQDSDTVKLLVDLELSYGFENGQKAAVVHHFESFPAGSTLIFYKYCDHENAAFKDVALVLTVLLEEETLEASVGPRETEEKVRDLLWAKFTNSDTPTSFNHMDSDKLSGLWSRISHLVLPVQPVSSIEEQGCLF
Sequence of Neurogenic locus notch homolog protein 2 (Homo sapiens) (Q04721 whole entry, looked up, canonical isoform): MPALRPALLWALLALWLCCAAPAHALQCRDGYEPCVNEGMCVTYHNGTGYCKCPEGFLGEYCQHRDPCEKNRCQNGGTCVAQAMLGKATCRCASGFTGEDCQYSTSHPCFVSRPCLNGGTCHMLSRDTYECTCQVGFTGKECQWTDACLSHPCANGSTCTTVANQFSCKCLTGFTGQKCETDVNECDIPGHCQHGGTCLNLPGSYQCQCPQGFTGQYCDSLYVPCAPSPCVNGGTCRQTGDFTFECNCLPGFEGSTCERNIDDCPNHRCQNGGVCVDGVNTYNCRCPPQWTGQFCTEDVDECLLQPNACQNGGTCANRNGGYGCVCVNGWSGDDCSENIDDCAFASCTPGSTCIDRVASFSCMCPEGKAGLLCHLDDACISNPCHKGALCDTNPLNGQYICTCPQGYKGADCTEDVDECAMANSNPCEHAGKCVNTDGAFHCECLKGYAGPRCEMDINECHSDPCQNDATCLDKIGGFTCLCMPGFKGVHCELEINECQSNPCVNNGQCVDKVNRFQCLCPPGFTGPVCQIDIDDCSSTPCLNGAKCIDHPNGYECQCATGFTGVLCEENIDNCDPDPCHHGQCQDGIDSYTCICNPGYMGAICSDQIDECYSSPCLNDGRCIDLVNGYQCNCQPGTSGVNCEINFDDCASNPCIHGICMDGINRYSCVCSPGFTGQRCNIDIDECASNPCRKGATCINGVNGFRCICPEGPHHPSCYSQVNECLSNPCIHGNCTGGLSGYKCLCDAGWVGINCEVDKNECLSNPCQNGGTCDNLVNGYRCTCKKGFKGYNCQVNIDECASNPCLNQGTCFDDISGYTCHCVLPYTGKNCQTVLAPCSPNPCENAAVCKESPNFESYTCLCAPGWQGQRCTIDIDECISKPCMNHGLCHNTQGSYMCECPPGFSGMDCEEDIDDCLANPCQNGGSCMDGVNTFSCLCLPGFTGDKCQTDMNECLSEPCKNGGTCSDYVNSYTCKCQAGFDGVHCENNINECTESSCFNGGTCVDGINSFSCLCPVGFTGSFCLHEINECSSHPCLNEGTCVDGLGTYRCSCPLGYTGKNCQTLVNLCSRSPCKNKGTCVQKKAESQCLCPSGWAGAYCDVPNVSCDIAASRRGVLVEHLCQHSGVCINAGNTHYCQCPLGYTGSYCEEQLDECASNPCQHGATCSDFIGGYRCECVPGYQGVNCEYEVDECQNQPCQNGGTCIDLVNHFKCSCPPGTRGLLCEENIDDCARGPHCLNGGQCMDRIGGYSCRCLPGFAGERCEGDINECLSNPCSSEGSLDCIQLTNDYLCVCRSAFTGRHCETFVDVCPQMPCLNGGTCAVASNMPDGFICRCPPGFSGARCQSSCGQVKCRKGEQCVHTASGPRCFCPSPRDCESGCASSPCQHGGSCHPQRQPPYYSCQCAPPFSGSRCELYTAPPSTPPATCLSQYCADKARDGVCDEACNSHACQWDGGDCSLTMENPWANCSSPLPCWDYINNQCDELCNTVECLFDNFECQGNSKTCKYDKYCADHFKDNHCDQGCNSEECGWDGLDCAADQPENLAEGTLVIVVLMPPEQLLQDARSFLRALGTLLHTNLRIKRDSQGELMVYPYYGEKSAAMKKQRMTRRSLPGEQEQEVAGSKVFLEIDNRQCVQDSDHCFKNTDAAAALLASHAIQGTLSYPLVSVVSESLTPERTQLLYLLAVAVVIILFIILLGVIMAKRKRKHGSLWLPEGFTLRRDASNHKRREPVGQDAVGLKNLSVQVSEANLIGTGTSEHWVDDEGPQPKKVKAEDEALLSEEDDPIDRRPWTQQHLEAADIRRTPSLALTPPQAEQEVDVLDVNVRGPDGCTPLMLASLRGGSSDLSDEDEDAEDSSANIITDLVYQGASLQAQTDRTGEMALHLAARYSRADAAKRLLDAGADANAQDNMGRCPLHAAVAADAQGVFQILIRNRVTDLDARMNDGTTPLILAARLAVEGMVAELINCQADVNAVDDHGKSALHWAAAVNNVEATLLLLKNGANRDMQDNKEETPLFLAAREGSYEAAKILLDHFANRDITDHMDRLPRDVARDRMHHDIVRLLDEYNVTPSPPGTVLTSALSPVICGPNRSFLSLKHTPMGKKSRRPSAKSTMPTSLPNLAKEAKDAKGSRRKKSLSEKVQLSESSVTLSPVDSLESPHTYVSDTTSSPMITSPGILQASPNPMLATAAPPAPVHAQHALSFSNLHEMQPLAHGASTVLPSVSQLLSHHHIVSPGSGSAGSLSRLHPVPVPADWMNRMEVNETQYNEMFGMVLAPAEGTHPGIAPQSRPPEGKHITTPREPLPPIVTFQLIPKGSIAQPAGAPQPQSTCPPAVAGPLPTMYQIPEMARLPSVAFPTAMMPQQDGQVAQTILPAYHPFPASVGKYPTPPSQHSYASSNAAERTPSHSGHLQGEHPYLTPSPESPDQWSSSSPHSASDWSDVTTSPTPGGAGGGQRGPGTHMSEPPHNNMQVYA
Sequence of Pro-neuregulin-1, membrane-bound isoform (Homo sapiens) (Q02297 whole entry, looked up, the tested form may be a part, canonical isoform): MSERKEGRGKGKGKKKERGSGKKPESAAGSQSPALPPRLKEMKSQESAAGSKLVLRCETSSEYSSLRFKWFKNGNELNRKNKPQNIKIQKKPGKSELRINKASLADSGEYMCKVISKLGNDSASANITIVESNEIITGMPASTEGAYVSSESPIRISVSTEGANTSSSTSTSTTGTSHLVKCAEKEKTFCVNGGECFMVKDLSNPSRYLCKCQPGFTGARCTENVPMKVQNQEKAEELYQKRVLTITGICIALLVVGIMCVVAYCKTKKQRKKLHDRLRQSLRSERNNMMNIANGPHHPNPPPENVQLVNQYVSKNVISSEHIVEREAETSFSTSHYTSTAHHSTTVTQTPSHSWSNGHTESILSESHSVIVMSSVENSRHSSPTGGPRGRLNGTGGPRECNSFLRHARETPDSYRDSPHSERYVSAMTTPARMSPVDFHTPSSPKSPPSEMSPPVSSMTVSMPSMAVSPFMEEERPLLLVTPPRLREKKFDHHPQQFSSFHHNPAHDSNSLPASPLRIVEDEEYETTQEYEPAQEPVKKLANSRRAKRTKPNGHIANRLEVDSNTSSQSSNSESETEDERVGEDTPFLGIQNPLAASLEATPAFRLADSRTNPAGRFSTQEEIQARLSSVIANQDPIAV

Regarding `COCCOC(=O)N1C(=O)[C@@]2(c3ccccc31)[C@H](c1ccc(OCCO)cc1)N1[C@H](c3ccccc3)[C@H](c3ccccc3)OC(=O)[C@H]1[C@@H]2C(=O)N1CCN(c2ncccn2)CC1`, the composite z-score is -0.185 in [1]; 0.751 in test [2]; 0.0323 in test [3]; 0.559 in test [4]; 1.47 in test [5]; 1.33 in [6]. In addition, the composite z-score is 1.24 in test [7]; 0.742 in [9]; 0.107 in test [10]; 1.54 in test [11]; 2.5 in [15]; 0.101 in test [17]. The composite z-score in [18] came to 1.34; in [19], 1.05; in test [20] it was 0.241. Moreover, the z-score is -0.132 (inactive) in test [8]; 1.52 (inactive) in test [12]; 1.01 (inactive) in test [13]; 5.4 (inactive) in [14]; 0.374 (inactive) in test [16].
As for `COc1ccc(C(O)C2C=CC3C(=O)N(C)C(=O)C3N2Nc2ccc([N+](=O)[O-])cc2[N+](=O)[O-])cc1OCc1ccccc1` (stereo not given), the composite z-score was -0.0125 in test [1]; 0.216 in test [2]; 0.258 in [3]; 0.975 in [4]; 1.6 in test [5]; 0.875 in [6]. Further, the composite z-score was 1.27 in [7]; 1.04 in test [9]; -0.0296 in test [10]; 1.35 in [11]; 2.96 in test [15]; 0.468 in test [17]. In addition, the composite z-score was 0.0404 in test [18], 1.06 in test [19] and 0.349 in [20]. In addition, the z-score in test [8] is 0.37 (inactive); in test [12] it was 0.932 (inactive); in test [13], 1.01 (inactive); in test [14], 0.839 (inactive); in test [16] it was -0.636 (inactive).
Consider `C=CC(CO)NC(=O)OCC1c2ccccc2-c2ccccc21` (stereo not given), for which the composite z-score is -0.165 in test [1]; 0.96 in [2]; -0.178 in [3]; 0.282 in test [4]; 0.342 in [5]; 0.147 in test [6]. Further, the composite z-score was 0.256 in [7]; 0.0613 in [9]; -0.217 in test [10]; -0.341 in test [11]; -0.652 in test [15]; -0.145 in [17]. In addition, the values for the composite z-score in test [18], in [19] and in [20] were 0.497, 0.493 and -0.0192, respectively. Besides, the z-score in test [8] is -0.113 (inactive); in test [12] it was -1.2 (inactive); in test [13], -0.0715 (inactive); in test [14], -0.29 (inactive); in test [16], -0.77 (inactive).
As to `CCCCC(O)C1C=CC2C(=O)N(C)C(=O)C2N1Nc1ccccc1` (stereo not given), the composite z-score is 0.645 in [1]; 0.0873 in test [2]; -0.0778 in test [3]; 0.435 in test [4]; 0.762 in test [5]; 1.76 in [6]. The composite z-score was 1.25 in [7]; 0.632 in test [9]; 0.128 in test [10]; 0.24 in test [11]; 3.13 in test [15]; -0.013 in test [17]. The values for the composite z-score in [18], in test [19] and in [20] were -0.649, 0.51 and -0.143, respectively. Further, the z-score in test [8] is 1.63 (inactive); in [12] it was 0.763 (inactive); in test [13], 0.555 (inactive); in test [14], 1.99 (inactive); in test [16] it was -1.26 (inactive).
Consider `C=CCNC(=O)[C@H]1[C@@H]2C(=O)O[C@@H](c3ccccc3)[C@@H](c3ccccc3)N2[C@@H](c2ccccc2OCCO)[C@]12C(=O)N(C(=O)OCCOC)c1ccccc12`, for which the composite z-score in test [1] was 0.041; in test [2], 0.3; in test [3] it was -0.0226; in [4], 0.832; in test [5], 0.716; in test [6] it was 1.54. In addition, the composite z-score is 1.13 in test [7]; 0.186 in [9]; 0.0623 in test [10]; 1.51 in [11]; 2.78 in [15]; -0.196 in test [17]. The composite z-score in [18] is 0.786; in [19], 1.12; in test [20], -0.0828. Also, the z-score in test [8] is -2.27 (inactive); in test [12] it was 1.5 (inactive); in test [13], 2.05 (inactive); in test [14] it was 5.15 (inactive); in test [16], -0.513 (inactive).
In the case of `CC(C)(C)OC(=O)CC[C@]1(C(N)=O)N=C(c2ccc(OCCCO)cc2)O[C@H]1c1ccccc1CN=[N+]=[N-]`, the composite z-score in [1] amounted to 0.68; in [2], 1.13; in [3], 0.191; in [4], 0.873; in test [5], 1.53; in test [6], 2.66. The composite z-score in [7] stood at 1.47; in [9], 0.441; in test [10] it was 0.0722; in test [11], 1.15; in test [15], 3.62; in test [17], 0.314. For the same compound, the composite z-score in test [18] worked out at 0.0447; in test [19], 1.08; in test [20], 0.306. Also, the z-score in [8] is 5.29 (inactive); in [12] it was 1.33 (inactive); in test [13], 0.835 (inactive); in test [14], 0.56 (inactive); in test [16], 0.528 (inactive).

These data come from PubChem BioAssay.
